# From PubChem BioAssay (NCATS)
# Records with an inconclusive call do not appear. Activity calls are given as the source filed them. Unless noted, the call rests on the fitted dose curve; in most records, active means well fitted curve in the direction sought with a large enough effect; inconclusive means small, poorly fitted or top-dose-only effect, or another doubt; inactive means no such curve, though single readings can be large; an effect the other way counts as inactive or inconclusive.
# Legend:
# [1] = target: Lysosomal acid glucosylceramidase (Homo sapiens) (UniProt P04062); assay: Glucocerebrosidase-p2 (AID 348; in the data active means potency below about 10 µM; further: potency means the concentration at half of the fitted maximal effect); conditions: purified GBA, blue fluorogenic substrate, 40 min
# Procedure, shortened: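 Compounds titrated from 0.6 nM upwards against 0.2 nM enzyme in pH 5.9 citric acid/KH2PO4, taurocholate, tween-20; blue fluorogenic substrate 80 uM, 40 min room temperature, stopped and read Ex 365/Em 440 for AC50.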
# [2] = AP1 Signaling Pathway (AID 357; active means well fitted curve in either direction with a large enough effect, not every such curve was filed as active;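 further: ME-180 reporter cells stimulated with EGF at its EC50 level; on the % scale 0 is the no-effect control and ±100 the full control effect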); conditions: ME-180 AP-1-bla reporter, EGF-induced, beta-lactamase ratio, 5 h; at 7.69 µM (top of the series) unless noted
# Procedure, shortened: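 A ratiometric CCF4 readout (405 nm excitation; 460 and 530 nm emission) quantified AP-1-driven beta-lactamase in ME-180 cells after 5 h with compound and EC50 EGF; AC50 values were derived for activators and inhibitors.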
# [3] = Stat Signaling Pathway (AID 446; active means well fitted curve in either direction with a large enough effect, not every such curve was filed as active;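 further: ME-180 cervical cancer cells given 40 pM IL-6 alongside compound; SIE-controlled beta-lactamase reporter measured as 460/530 nm FRET emission ratio; on the % scale 0 is the no-effect control and ±100 the full control effect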); conditions: ME-180 (cervical carcinoma) SIE beta-lactamase reporter, IL-6 stimulated, 5 h; at 7.69 µM (top of the series) unless noted
# Procedure, shortened: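 IL-6/STAT signaling read in ME-180 cells via an SIE beta-lactamase reporter. Stimulus was 40 pM IL-6 (its AC50) for 5 hrs, so both activation and inhibition register.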
# [4] = target: Glucocorticoid receptor (Homo sapiens) (UniProt P04150); assay: GR-EFC Redistribution (AID 451; calls by dose curve; further: potency means the concentration at half of the fitted maximal effect); conditions: CHO-K1 GR-EFC translocation, beta-gal luminescence, 2 h
# Procedure, shortened: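 Translocation of GR-ED fusion to nuclear EA restores b-gal, read by luminescence after 1 h room-temperature detection. Engineered CHO-K1 biosensor cells, 1,000/well, exposed 2 h at 37 C to titrations up to 46 uM final.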
# [5] = target: Mitogen-activated protein kinase 10 (Mus musculus) (UniProt Q61831); assay: JNK3 AlphaScreen Assay (AID 530; active means well fitted curve in either direction with a large enough effect, not every such curve was filed as active;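 further: kinase came from lysate of stimulated human HepG2 cells; signal reports phosphorylation of biotinylated GST-cJun 1-79 at Ser73 with 10 µM ATP; on the % scale 0 is the no-effect control and ±100 the full control effect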); conditions: JNK3 lysate, c-Jun phosphorylation; series mostly up to 57.1 µM
# Procedure, shortened: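 Room-temperature AlphaScreen kinase assay; pre-activated HepG2 lysate as JNK3 source, biotin-GST-cJun(1-79) substrate, 10 uM ATP, compound 15 min preincubation.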
# [6] = target: 3',5'-cyclic-AMP phosphodiesterase 4B (Homo sapiens) (UniProt Q07343); assay: qHTS Assay for Inhibitors of PDE-IV (AID 607; active means well fitted activation curve with a large enough effect in the main read-out, with a control signal flat, not every such curve was filed as active; further: % of control where 0% means no effect); conditions: HEK293 ACTOne CNG channel cells, membrane potential fluorescence; series mostly up to 22.9 µM
# Procedure, shortened: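 Live HEK293 cells with a modified cyclic nucleotide-gated (CNG) channel report intracellular cAMP via membrane-potential dye fluorescence (ex 535/em 590 nm). Endogenous PDE-IV was targeted. Compounds were tested at up to 22.9 uM final; RO 20-1724 100 uM served as control.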
# [7] = qHTS Assay for Lipid Storage Modulators (AID 1519; calls by dose curve); conditions: Drosophila S3 cells, BODIPY lipid droplet/cell ratio, laser cytometry, cells loaded with oleic acid; for activity change, negative = inhibition: at 57.5 µM (top of the series)
# Procedure, shortened: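 Cells seeded at 5,000 per well were treated with compounds over a concentration series and loaded with oleic acid (400 uM, as added). Lipid droplet fluorescence (488 nm excitation, 500-530 nm channel) was read by laser-scanning cytometry and normalized to 20 uM Triacsin C.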
# [8] = Primary qHTS for small molecule stabilizers of the endoplasmic reticulum resident proteome: Secreted ER Calcium Modulated Protein (SERCaMP) assay (AID 1508630); conditions: SH-SY5Y GLuc-SERCaMP (Gaussia luciferase released on ER calcium loss) secretion, thapsigargin, luminescence; series mostly up to 38.4 µM; further: on the % scale 0 is the no-effect control and ±100 the full control effect
# Procedure, shortened: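 GLuc-SERCaMP-expressing SH-SY5Y cells, pretreated 16 h with compound, are challenged with thapsigargin to empty ER calcium stores; after 4 h, coelenterazine is added directly to the medium and luminescence is imaged.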
# [9] = target: Cytochrome P450 2C9 (Homo sapiens) (UniProt P11712); assay: qHTS Assay for Inhibitors and Substrates of Cytochrome P450 2C9 (AID 883); conditions: recombinant CYP2C9, luciferin-H luminescence, 60 min; series mostly up to 57.1 µM; further: nearly all actives have a fitted effect of over 60% in size; further: potency means the concentration at half of the fitted maximal effect
# Procedure, shortened: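 Turnover of Luciferin-H (100uM, KM) by 10nM human CYP2C9 was measured over 60 min at 37C with NADPH regeneration; inhibitors and some substrates reduce luminescence. Data normalized to sulphaphenazole 57uM.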
# [10] = target: Cytochrome P450 2D6 (Homo sapiens) (UniProt P10635); assay: qHTS Assay for Inhibitors and Substrates of Cytochrome P450 2D6 (AID 891); conditions: recombinant CYP2D6, luciferin-ME EGE luminescence; series mostly up to 57.1 µM; further: potency means the concentration at half of the fitted maximal effect; nearly all actives have a fitted effect of over 60% in size
# Procedure, shortened: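 Human CYP2D6 (5 nM) with 30 uM Luciferin-ME EGE (at Km) in 100 mM KPO4, compound preincubated 10 min, then NADPH regeneration system for 60 min at room temperature. Luciferin read by luminescence; normalized to 1.43 uM quinidine.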
# [11] = target: Cytochrome P450 2C19 (Homo sapiens) (UniProt P33261); assay: qHTS Assay for Inhibitors and Substrates of Cytochrome P450 2C19 (AID 899); conditions: recombinant CYP2C19, luciferin-H EGE luminescence; series mostly up to 57.1 µM; further: potency means the concentration at half of the fitted maximal effect; nearly all actives have a fitted effect of over 60% in size
# Procedure, shortened: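 Reactions contain 5nM enzyme, 10uM Luciferin-H EGE (KM) and 50mM KPO4; compound preincubates 10 min at 37C, NADPH regeneration starts turnover for 60 min. Luminescence after detection reagent gives activity.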
# [12] = target: Cytochrome P450 1A2 (Homo sapiens) (UniProt P05177); assay: p450-cyp1a2 (AID 410; calls by dose curve; further: potency means the concentration at half of the fitted maximal effect); conditions: recombinant CYP1A2, luciferin-ME demethylation, luminescence; series mostly up to 57 µM
# Procedure, shortened: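 Inhibition was calculated relative to 57 uM furafylline (full inhibition). The reaction used human CYP1A2 at 20nM with Luciferin-ME at its Km, 100uM, driven by an NADPH-regenerating system for 60 min at room temperature.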
# [13] = target: Glucocorticoid receptor (Homo sapiens) (UniProt P04150); assay: GR-GFP Redistribution (AID 450;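 active means compounds whose dose series gives a full or clear partial fitted curve of increased nuclear translocation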; further: potency means the concentration at half of the fitted maximal effect); conditions: U2OS GR-GFP nuclear translocation, laser cytometry, 2 h
# [14] = target: Cytochrome P450 3A4 (Homo sapiens) (UniProt P08684); assay: qHTS Assay for Activators of Cytochrome P450 3A4 (AID 885); conditions: recombinant CYP3A4, Luciferin-PPXE luminescence, 60 min; series mostly up to 57.1 µM; further: nearly all actives have a fitted effect of over 65% in size
# Procedure, shortened: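 Quantitative HTS format: compounds preincubated with 20nM human CYP3A4 and Luciferin-PPXE substrate at KM, reaction started by NADPH regeneration, stopped after 60 min, luciferase luminescence read 20 min later.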
# [15] = Confirmation and Secondary Assay for Modulators of Hemoglobin Beta Chain Splicing at IVS2 654 locus (AID 910); conditions: HeLa EGFP-654 splicing reporter, GFP fluorescence, 48 h; series mostly up to 38.3 µM;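 further: HeLa cells stably carrying EGFP split by mutant beta-globin IVS2-654 intron; per-well total GFP intensity by laser scanning cytometry after 2-day treatment; % of control where 0% means no effect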
# Procedure, shortened: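 Readout: per-well total peak green fluorescence (488 nm ex, 500–520 nm em) from objects 5–250 µm, reflecting correct splicing of an EGFP-654 reporter. Compounds were applied for 2 days at 37 °C to overnight-plated HeLa EGFP-654 cells; controls were DMSO and 500 nM IVS2-654 PNA.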
# [16] = target: Ubiquitin carboxyl-terminal hydrolase 1 (Homo sapiens) (UniProt O94782); assay: Inhibitors of USP1/UAF1: Pilot qHTS (AID 504865); conditions: purified USP1/UAF1, Ub-rhodamine cleavage fluorescence; series mostly up to 54.9 µM;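 further: rhodamine fluorescence freed from ubiquitin-rhodamine substrate followed over time; top concentration of the series differs between compounds; on the % scale 0 is the no-effect control and ±100 the full control effect; nearly all actives have a fitted effect of over 35% in size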
# Procedure, shortened: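 Deubiquitinase activity followed as kinetic rhodamine fluorescence release from 150 nM Ub-Rho. 1 nM USP1/UAF1 with compound, after 15 min room-temperature preincubation, in HEPES pH 7.8 buffer containing TCEP, EDTA, BSA and Tween-20.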
# [17] = measured here: cell count channel max response
# [18] = measured here: lipid channel max response
# Sequence of 3',5'-cyclic-AMP phosphodiesterase 4B (Homo sapiens) (Q07343 whole entry, looked up): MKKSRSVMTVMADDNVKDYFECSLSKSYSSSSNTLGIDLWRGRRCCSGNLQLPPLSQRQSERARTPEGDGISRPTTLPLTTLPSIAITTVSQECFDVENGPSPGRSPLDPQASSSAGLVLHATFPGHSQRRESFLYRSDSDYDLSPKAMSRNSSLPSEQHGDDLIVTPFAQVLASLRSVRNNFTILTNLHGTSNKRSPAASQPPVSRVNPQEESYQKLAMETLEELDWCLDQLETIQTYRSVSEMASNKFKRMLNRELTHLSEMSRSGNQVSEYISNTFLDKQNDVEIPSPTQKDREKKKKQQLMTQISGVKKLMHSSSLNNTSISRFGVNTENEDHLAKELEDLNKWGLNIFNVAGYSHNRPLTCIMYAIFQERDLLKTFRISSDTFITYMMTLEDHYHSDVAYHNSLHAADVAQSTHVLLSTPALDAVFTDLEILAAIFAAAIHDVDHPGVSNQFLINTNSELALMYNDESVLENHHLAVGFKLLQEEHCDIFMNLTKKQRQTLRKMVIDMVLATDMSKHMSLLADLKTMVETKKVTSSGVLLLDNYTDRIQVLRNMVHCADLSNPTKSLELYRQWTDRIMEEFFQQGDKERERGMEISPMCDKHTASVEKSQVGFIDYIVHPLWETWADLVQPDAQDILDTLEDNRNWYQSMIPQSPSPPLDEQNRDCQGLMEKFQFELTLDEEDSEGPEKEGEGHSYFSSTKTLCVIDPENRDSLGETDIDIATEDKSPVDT
# Sequence of Glucocorticoid receptor (Homo sapiens) (P04150 whole entry, looked up, the tested form may be a part): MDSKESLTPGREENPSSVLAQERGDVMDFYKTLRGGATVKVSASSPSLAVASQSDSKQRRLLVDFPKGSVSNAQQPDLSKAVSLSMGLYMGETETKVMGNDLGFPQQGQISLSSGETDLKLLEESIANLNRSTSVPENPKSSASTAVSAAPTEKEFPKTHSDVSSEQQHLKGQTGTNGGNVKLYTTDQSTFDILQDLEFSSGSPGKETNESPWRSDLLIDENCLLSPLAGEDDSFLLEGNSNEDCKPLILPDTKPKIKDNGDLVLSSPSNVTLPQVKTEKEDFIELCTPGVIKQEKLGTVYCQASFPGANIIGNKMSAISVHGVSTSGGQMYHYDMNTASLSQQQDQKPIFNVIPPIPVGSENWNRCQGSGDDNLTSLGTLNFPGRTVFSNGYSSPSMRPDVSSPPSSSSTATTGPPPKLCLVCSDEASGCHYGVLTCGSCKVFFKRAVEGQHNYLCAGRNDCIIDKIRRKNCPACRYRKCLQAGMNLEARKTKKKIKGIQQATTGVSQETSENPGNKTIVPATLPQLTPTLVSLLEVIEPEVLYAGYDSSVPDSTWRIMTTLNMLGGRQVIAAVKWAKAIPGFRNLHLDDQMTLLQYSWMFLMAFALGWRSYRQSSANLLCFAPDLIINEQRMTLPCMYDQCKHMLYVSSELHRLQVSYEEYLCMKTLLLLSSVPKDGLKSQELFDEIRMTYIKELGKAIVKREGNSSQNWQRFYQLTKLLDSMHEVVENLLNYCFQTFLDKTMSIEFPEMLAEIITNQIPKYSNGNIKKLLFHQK
# Sequence of Lysosomal acid glucosylceramidase (Homo sapiens) (P04062 whole entry, looked up): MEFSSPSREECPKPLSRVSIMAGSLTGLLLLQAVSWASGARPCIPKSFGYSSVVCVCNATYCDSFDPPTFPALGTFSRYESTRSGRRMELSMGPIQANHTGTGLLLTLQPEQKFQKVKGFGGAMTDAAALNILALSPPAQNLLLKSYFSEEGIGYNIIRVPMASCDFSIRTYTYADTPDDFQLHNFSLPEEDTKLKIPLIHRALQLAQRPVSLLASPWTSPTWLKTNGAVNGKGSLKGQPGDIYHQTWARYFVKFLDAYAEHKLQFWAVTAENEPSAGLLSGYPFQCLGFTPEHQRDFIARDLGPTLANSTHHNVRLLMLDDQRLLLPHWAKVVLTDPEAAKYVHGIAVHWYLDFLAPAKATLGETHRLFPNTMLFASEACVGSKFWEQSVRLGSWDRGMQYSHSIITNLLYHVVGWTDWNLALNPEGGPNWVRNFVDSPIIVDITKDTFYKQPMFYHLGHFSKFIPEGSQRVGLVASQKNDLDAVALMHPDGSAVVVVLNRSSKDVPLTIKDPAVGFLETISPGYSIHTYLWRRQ
# Sequence of Cytochrome P450 2C9 (Homo sapiens) (P11712 whole entry, looked up): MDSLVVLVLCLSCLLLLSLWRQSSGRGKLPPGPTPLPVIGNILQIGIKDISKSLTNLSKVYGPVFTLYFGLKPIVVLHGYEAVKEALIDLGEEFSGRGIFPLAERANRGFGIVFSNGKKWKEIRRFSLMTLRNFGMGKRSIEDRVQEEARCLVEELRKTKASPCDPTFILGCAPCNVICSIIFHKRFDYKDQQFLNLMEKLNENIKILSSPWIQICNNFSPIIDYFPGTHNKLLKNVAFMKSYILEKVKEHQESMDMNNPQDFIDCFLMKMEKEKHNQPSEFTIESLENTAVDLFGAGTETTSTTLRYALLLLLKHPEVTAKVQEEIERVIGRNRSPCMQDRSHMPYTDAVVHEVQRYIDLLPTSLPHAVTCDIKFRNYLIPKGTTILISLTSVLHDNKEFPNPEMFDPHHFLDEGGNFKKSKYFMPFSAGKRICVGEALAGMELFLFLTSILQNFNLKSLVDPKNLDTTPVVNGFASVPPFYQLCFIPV
# Sequence of Cytochrome P450 3A4 (Homo sapiens) (P08684 whole entry, looked up): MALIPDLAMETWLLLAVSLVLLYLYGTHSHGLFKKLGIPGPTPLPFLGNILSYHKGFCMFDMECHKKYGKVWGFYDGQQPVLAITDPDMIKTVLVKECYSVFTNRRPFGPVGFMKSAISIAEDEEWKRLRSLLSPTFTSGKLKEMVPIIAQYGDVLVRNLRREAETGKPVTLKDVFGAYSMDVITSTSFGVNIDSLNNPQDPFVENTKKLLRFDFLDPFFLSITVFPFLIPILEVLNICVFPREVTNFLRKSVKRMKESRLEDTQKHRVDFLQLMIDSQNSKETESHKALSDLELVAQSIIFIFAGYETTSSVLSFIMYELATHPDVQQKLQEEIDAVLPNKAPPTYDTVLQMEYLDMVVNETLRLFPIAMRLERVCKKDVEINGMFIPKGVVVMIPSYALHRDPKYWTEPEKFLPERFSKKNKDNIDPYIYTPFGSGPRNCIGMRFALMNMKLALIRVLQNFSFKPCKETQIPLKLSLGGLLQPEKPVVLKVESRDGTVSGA
# Sequence of Cytochrome P450 1A2 (Homo sapiens) (P05177 whole entry, looked up): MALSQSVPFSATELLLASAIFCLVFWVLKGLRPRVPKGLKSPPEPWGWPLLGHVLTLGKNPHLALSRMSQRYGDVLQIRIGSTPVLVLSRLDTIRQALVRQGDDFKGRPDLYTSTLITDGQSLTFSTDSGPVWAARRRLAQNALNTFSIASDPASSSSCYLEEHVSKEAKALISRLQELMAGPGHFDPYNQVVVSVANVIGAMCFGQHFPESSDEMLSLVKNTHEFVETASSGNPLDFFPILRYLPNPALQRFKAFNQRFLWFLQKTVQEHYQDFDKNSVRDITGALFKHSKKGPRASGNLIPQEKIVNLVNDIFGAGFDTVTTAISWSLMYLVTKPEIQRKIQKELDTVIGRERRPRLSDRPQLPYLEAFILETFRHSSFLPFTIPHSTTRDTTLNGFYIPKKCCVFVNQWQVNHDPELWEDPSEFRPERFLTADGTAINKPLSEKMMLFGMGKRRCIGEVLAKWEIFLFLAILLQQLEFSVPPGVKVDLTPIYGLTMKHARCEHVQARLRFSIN
# Sequence of Cytochrome P450 2D6 (Homo sapiens) (P10635 whole entry, looked up): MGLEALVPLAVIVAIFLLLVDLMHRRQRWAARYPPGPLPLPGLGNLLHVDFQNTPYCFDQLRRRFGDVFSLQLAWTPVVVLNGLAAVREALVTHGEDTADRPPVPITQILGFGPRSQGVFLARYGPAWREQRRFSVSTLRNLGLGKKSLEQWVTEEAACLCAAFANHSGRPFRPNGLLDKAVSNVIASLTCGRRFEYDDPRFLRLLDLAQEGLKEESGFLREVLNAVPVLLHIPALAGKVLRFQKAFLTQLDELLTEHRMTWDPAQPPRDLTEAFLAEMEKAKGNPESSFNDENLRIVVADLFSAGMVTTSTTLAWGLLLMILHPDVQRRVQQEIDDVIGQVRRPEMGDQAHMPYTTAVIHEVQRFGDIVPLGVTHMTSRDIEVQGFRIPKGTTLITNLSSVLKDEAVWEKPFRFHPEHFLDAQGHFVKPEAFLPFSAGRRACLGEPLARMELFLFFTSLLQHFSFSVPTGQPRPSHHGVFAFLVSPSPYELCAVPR
# Sequence of Cytochrome P450 2C19 (Homo sapiens) (P33261 whole entry, looked up): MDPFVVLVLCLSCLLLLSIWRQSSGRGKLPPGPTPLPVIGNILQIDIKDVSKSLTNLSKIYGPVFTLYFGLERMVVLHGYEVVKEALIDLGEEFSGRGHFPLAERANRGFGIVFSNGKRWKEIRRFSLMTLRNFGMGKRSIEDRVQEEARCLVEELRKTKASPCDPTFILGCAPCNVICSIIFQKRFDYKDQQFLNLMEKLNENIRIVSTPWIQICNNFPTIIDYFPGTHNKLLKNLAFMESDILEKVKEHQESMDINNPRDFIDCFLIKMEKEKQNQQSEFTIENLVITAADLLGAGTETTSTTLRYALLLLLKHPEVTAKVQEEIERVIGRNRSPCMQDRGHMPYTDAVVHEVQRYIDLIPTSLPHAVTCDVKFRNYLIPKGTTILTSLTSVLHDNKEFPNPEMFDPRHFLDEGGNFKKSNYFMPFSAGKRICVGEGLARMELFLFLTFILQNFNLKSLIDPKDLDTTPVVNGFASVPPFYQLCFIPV
smiles,measurement,setting,value
COCC(=O)N1CCC2(CC1)CCN(c1ccncc1)CC2,Potency,[1],> 11.4 µM (inactive)
same,"activity change, negative = inhibition",[2],7.44% (inactive)
same,"activity, negative = inhibition",[3],16.3% (inactive)
same,Potency,[4],> 46 µM (inactive)
same,Potency,[5],inactive
same,Potency,[6],inactive
same,"activity change, negative = inhibition",[7],-1.56% (inactive)
same,max response,[7]; [17],-6.96%
same,max response,[7]; [18],-10.2%
same,outcome,[8],inactive
CC(=O)N1CCC2(CCCN(c3ccncc3)C2)CC1,Potency,[1],> 11.4 µM (inactive)
same,"activity change, negative = inhibition",[2],-16.6% (inactive)
same,"activity, negative = inhibition",[3],-5.29% (inactive)
same,Potency,[4],> 46 µM (inactive)
same,Potency,[5],inactive
same,Potency,[6],inactive
same,"activity change, negative = inhibition",[7],4.08% (inactive)
same,max response,[7]; [17],1.51%
same,max response,[7]; [18],7.47%
same,outcome,[8],inactive
N#Cc1ccc(CN2CCC3(CC2)CCN(C(=O)c2ccco2)CC3)cc1,Potency,[1],> 11.4 µM (inactive)
same,"activity change, negative = inhibition",[2],-11.2% (inactive)
same,"activity, negative = inhibition",[3],-4.42% (inactive)
same,Potency,[4],> 46 µM (inactive)
same,Potency,[5],inactive
same,Potency,[6],inactive
same,"activity change, negative = inhibition",[7],1.05% (inactive)
same,max response,[7]; [17],20.4%
same,max response,[7]; [18],24%
same,outcome,[8],inactive
COc1ccccc1CN1CCCC2(CCN(C(=O)c3cccc(F)c3)CC2)C1,Potency,[1],> 11.4 µM (inactive)
same,"activity change, negative = inhibition",[2],-7.36% (inactive)
same,"activity, negative = inhibition",[3],1.24% (inactive)
same,Potency,[4],> 46 µM (inactive)
same,Potency,[5],inactive
same,Potency,[6],inactive
same,"activity change, negative = inhibition",[7],0.576% (inactive)
same,max response,[7]; [17],3.85%
same,max response,[7]; [18],7.25%
same,outcome,[8],inactive
CS(=O)(=O)N1CCC2(CCCN(Cc3ccccc3)C2)CC1,Potency,[1],> 11.4 µM (inactive)
same,"activity change, negative = inhibition",[2],-13.8% (inactive)
same,"activity, negative = inhibition",[3],-2.17% (inactive)
same,Potency,[4],> 46 µM (inactive)
same,Potency,[5],inactive
same,Potency,[6],inactive
same,"activity change, negative = inhibition",[7],0.839% (inactive)
same,max response,[7]; [17],10.5%
same,max response,[7]; [18],13.7%
same,outcome,[8],inactive
O=C(c1cccc(F)c1)N1CCC2(CCCN(C(c3ccccc3)c3ccccc3)C2)CC1,Potency,[9],3.16 µM (active)
O=S(=O)(c1ccccc1)N1CCC2(CC1)CN(c1ccncc1)C2,Potency,[9],inactive
CS(=O)(=O)N1CCC2(CC1)CN(c1ccccc1)C2,Potency,[10],1.26 µM (active)
COc1ccccc1CN1CCC2(CC1)CCN(S(C)(=O)=O)CC2,Potency,[10],0.02 µM (active)
COc1ccccc1CNc1ncncc1-c1ccccc1C,Potency,[11],3.98 µM (active)
COC(=O)N1CCC2(CCCN(c3ccccn3)C2)CC1,Potency,[11],3.16 µM (active)
COc1ccc(CNc2nc(-c3ccc(C(=O)N(C)C)cc3)nc3ccccc23)c(OC)c1,Potency,[1],> 11.4 µM (inactive)
same,Potency,[12],15.8 µM (active)
same,Potency,[13],> 46 µM (inactive)
same,Potency,[4],> 46 µM (inactive)
same,Potency,[5],inactive
same,Potency,[14],inactive
same,Potency,[15],inactive
same,"activity change, negative = inhibition",[7],6.93% (inactive)
same,max response,[7]; [17],-11.3%
same,max response,[7]; [18],8.44%
same,Potency,[16],inactive
same,outcome,[8],inactive
COc1ccc(-c2nc3cnc(N4CCNCC4)nc3n(C)c2=O)cc1,Potency,[1],> 11.4 µM (inactive)
same,Potency,[12],12.6 µM (active)
same,Potency,[13],> 9.22 µM (inactive)
same,Potency,[4],> 46 µM (inactive)
same,Potency,[5],inactive
same,Potency,[6],inactive
same,Potency,[14],inactive
same,"activity change, negative = inhibition",[7],4.15% (inactive)
same,max response,[7]; [17],15.8%
same,max response,[7]; [18],21.9%
same,outcome,[8],inactive
